# Reference: PubChem BioAssay AID1878 (Sanford-Burnham Center for Chemical Genomics, 2009)
# In all, about 1,000 compounds went through this assay and about 200 (20%) were called active. Not all results are given here. Results with a measured potency or affinity are listed apart. A number with no mark means an inactive call. Rule as the data show it: active = inhibition above about 55%; inactive = the rest.
# Molecular target: Dual specificity protein phosphatase 3 (Homo sapiens) (UniProt P51452)
# Experiment: VHR1 phosphatase inhibitors, biochemical (AID 1878)
# Conditions: recombinant VHR phosphatase, fluorogenic substrate; at 13.3 µM; active compounds read high
# Chain of Dual specificity protein phosphatase 3 (Homo sapiens) (P51452 whole entry, looked up): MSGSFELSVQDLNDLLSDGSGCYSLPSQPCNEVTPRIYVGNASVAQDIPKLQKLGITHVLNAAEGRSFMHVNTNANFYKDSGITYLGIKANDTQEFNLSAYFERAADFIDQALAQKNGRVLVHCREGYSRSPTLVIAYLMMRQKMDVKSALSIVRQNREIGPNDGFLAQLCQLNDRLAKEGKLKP
row,SMILES,inhibition
1,CC1CCCN(CCCNC(=O)c2ccc3c(c2)N(Cc2ccccc2F)C(=O)c2ccccc2S3(=O)=O)C1 (centres undefined),-12.5%
2,CCCN1CCN(CCNC(=O)Nc2cc(C)ccc2C)CC1,-9.3%
3,O=C(O)CCC(=O)N1N=C(c2ccccc2)CC1c1ccc(Br)cc1 (centres undefined),-7.5%
4,C/C(=N\NC(=O)C1CCCC1)c1ccc(Cl)cc1,3.5%
5,CCCC(NC(=O)Cc1c(C)c2cc3c(C)c(C)oc3c(C)c2oc1=O)C(=O)N[C@@H](Cc1ccccc1)C(=O)O (some centres undefined),68.8% (active)
6,OC(COC(c1ccc(F)cc1)c1ccc(F)cc1)CN1CCCC(C(F)(F)F)C1 (centres undefined),-7.4%
7,CCOc1c(Br)cc(C(=O)N2CCCN(C)CC2)cc1OC,2.9%
8,CN(C)C(=O)OCC1COc2ccccc2O1 (centres undefined),0.1%
9,O=C(CSc1n[nH]c(=O)[nH]c1=O)Nc1ccc2c(c1)C(=O)c1ccccc1C2=O,98% (active)
10,COc1cc(/C=C(\C#N)C(=O)Nc2ccc(C(=O)O)cc2)ccc1OC(=O)c1cccc(F)c1,67.8% (active)
11,COC(=O)c1ccccc1NC(=O)CCS(=O)(=O)c1ccc(Br)cc1,89.7% (active)
12,Cc1c(C)n(C)c2ccc(C(=O)NCCCN3CCCCC3C)cc12 (centres undefined),-11%
13,Cc1ccc(S(=O)(=O)N(C)C)cc1NC(=O)CN1CCCC1,-0.5%
14,O=C(CSc1ccc2ccccc2n1)Nc1nsc(-c2ccc(Cl)cc2)n1,80% (active)
15,COC(=O)c1cc(S(=O)(=O)NCCN2CCN(c3ccccc3F)CC2)c[nH]1,17.5%
16,O=C1C(Cl)=C(N2CCOCC2)C(=O)N1c1ccccc1F,-7.3%
17,O=C(O)CN1C(=O)/C(=C2\C(=O)N(Cc3ccccc3Cl)c3ccccc32)SC1=S,96.7% (active)
18,O=C(CCN1C(=O)/C(=C\C=C\c2ccccc2)SC1=S)Nc1ccc(C(=O)O)cc1,98.7% (active)
19,CN1CCCN(C(=O)c2cccc(Cl)c2)CC1,-8.6%
20,CSCC(C)N1CCC(N2CCC(C(=O)NCc3ccccn3)CC2)CC1 (centres undefined),-9.9%

row,SMILES,inhibition
1,Cc1sc2ncn(CC(=O)N3CCCC(C)C3)c(=O)c2c1S(=O)(=O)N1CCCCC1 (centres undefined),7.1%
2,CCC(C)(C)NC(=O)CN(C(=O)CCC(=O)Nc1nccs1)c1ccc2c(c1)OCCO2,1.8%
3,Cc1cc(C)cc(NS(=O)(=O)c2ccc(-c3cnc(C4CC4)o3)cc2)c1,13%
4,O=C(Nc1ccccc1-c1nnn(CC(=O)N2CCOCC2)n1)c1ccc(F)cc1,-1.6%
5,COc1cc(/C=C2/C(=O)NN(c3ccc(Cl)cc3)C2=O)cc(OC)c1O,17.9%
6,Cc1cc(-n2c(SCC(=O)NCCC3=CCCCC3)nc3n[nH]c(C)c3c2=N)ccc1Cl,15.1%
7,COc1ccc(-c2ccnc3[nH]n(-c4ccccc4)c(=O)c23)cc1,7.3%
8,Cc1ccccc1CCN1CCCC(CN(C)C(=O)C(=O)c2ccco2)C1 (centres undefined),9.9%
9,CCOC(=O)C1=C(N)Oc2ccc3ccccc3c2C1c1ccc(O)c(OC)c1 (centres undefined),-1.4%
10,CN(C)c1nc(-c2ccccc2)c2cc(Cl)ccc2n1,9%
11,COc1cc(NC(=O)c2cnc(NCc3ccccc3)nc2C)cc(OC)c1OC,-1.7%
12,O=C(NC1=NN(c2ccccc2)CC1)Nc1ccccc1F,-3.5%
13,CCOc1ccc(C(=S)N2CCCC2)c(OCC)c1,-7.2%
14,COc1ccc2[nH]c(=O)c(-c3noc(-c4ccc(F)cc4)n3)cc2c1,97.2% (active)
15,COc1ccc2nc(C)cc(SCC(=O)N/N=C/c3c(OC)ccc4ccccc34)c2c1,92% (active)
16,COc1ccc(CN2C(=O)c3cccnc3C2=O)cc1S(=O)(=O)NC1CCCCC1,-2.5%
17,Nc1cc(=O)[nH]c(SCCSc2ccc(F)cc2)n1,-2.2%
18,O=C(CCC(=O)c1ccc(Cl)cc1)NCc1ccccc1,3.5%
19,COc1ccc(NC(=O)c2cc3ccc4c5ccccc5[nH]c4c3cc2O)cc1,19.8%
20,CCC(=O)N1CCN=C1SCc1cccc(F)c1,0.5%

row,SMILES,inhibition
1,C=CCn1c(SCC(=O)c2c(C)[nH]c3ccccc23)nnc1-c1ccncc1,35.6%
2,CCCC(=O)Nc1ccc(S(=O)(=O)N2CCOCC2)cc1,-5.6%
3,CCOc1ccc(C2NC(=O)c3ccccc3O2)cc1OC (centres undefined),-17.6%
4,CC(=O)N1CC(=O)Nc2ccc(F)cc2C1c1ccccc1 (centres undefined),32.3%
5,O=c1c2c3nc4ccccc4nc3n(-c3ccc4c(c3)OCCO4)c2ncn1C1CCCC1,96.5% (active)
6,Brc1ccc(C2=Nc3ccccc3C(c3ccncc3)=NN2)cc1,82.1% (active)
7,CCOC(=O)C1CCCN(CC(=O)Nc2nccs2)C1 (centres undefined),23.9%
8,O=C(O)c1ccc(NC(=S)NC(=O)C(c2ccccc2)c2ccccc2)cc1,-6.3%
9,Nc1ccc2nc3c(=O)[nH]c(=S)[nH]c3nc2c1,61.5% (active)
10,CC1CCN(Cc2nnnn2CCCC(=O)N(C)C(C)c2ccccn2)CC1 (centres undefined),7.9%
11,O=C(Nc1cc([N+](=O)[O-])ccc1O)c1cccc(C(=O)Nc2cc([N+](=O)[O-])ccc2O)c1,98.4% (active)
12,COc1ccc(C(=O)C2CCCN(C(=O)c3cccc(N(C)C)c3)C2)cc1OC (centres undefined),16.4%
13,COc1ccc(NC(=S)NCCCN2CCCC2=O)c(OC)c1,47.4%
14,CN(CCCNC(=O)c1ccccc1F)CCCNC(=O)c1ccccc1F,15.1%
15,Cc1ccc2nc(NC(=O)C3CC3C)sc2c1 (centres undefined),-7.4%
16,O=C(Cn1c(=O)c2cccn2c2ccccc21)NCCCN1CCCCC1,2%
17,Nc1ncc(Br)cc1S(=O)(=O)NCCC(=O)NCc1ccc(F)cc1,4.1%
18,Cc1ccc2nc(SCC(=O)NCc3ccc(F)cc3)[nH]c2c1,19.1%
19,CC(=O)OC1CC2(C)/C(=N\O)CCC2C2CCc3cc(O)ccc3C12 (centres undefined),-5.1%
